Results on nine compounds are retold here after PubChem BioAssay (NCI).

The structures appear in SMILES notation. The panel holds about 83,000 compounds, 20% with a hit somewhere; the sample as a whole holds those more often.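 Plates (96-well) were seeded with cells, treated with compound at one concentration, and incubated for 48 hours before percent growth was determined.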 Values without a mark were called inactive. Calls of active or inactive are those of the source. How the source made its calls: active means growth percent below 10; inactive means the rest.

Test systems include NCI-H23 lung; NCI-H226 lung; NCI-H322M lung; HOP-62 NSCLC; NCI-H460 lung; HOP-92 NSCLC; NCI-H522 lung; A549/ATCC NSCLC; COLO 205 colon; DU-145 prostate; K-562 leukemia; MALME-3M melanoma; MDA-MB-231 breast; RXF 393 renal; SF-268 CNS; SF-295 CNS; SF-539 CNS; UACC-257 melanoma; 786-0 renal; M14 melanoma.
Common to all, as to test: NCI-60 one-dose screen, 48 h (100 = growth as untreated, 0 = no growth, -100 = all killed)
What all share (conditions): 10 µM unless noted

Take `CCCCn1c(=O)[nH]c(N)c(C(c2ccc(F)cc2)c2c(N)[nH]c(=O)n(CCCC)c2=O)c1=O`: the growth in the assay on NCI-H23 lung was 77.5%; in the assay with NCI-H226 lung, 77.7%; with NCI-H322M lung, 74.8%; with HOP-62 NSCLC, 77.4%; in the assay with NCI-H460 lung it was 51.6%; in the assay with HOP-92 NSCLC, 82.4%. Moreover, the growth was 51.6% with NCI-H522 lung; 69% with A549/ATCC NSCLC; 59.9% with COLO 205 colon; 79.1% in the assay with DU-145 prostate; 52.9% with K-562 leukemia; 87.7% in the assay on MALME-3M melanoma. Further, the growth was 62.9% in the assay on MDA-MB-231 breast; 65.5% in the assay with RXF 393 renal; 54.1% in the assay on SF-268 CNS; 56.8% with SF-295 CNS; 75.3% in the assay on SF-539 CNS; 65.9% in the assay with UACC-257 melanoma.
Regarding `CCN(CC)CCCNC(=O)c1ccc(N)cc1O`, the growth is 95.5% in the assay on NCI-H23 lung; 87.9% in the assay on NCI-H226 lung; 90.4% in the assay on NCI-H322M lung; 95.6% in the assay on HOP-62 NSCLC; 108% with NCI-H460 lung; 89.6% in the assay on HOP-92 NSCLC. Further, the growth is 96.6% in the assay with NCI-H522 lung; 103% with A549/ATCC NSCLC; 105% with 786-0 renal; 12.3% with K-562 leukemia; 91.2% in the assay on MALME-3M melanoma; 94.6% in the assay on MDA-MB-231 breast. The growth in the assay on RXF 393 renal was 91.3%; in the assay with SF-268 CNS it was 93.8%; in the assay with SF-295 CNS, 99.7%; in the assay with SF-539 CNS, 98.4%; with UACC-257 melanoma, 99.3%; with M14 melanoma, 94.5%.
Take `Cc1nn(-c2ccccc2)c2c1C(c1ccc([N+](=O)[O-])cc1)C(C#N)=C(N)O2` (centres undefined): the growth with NCI-H23 lung was 98.4%; in the assay with NCI-H226 lung it was 99.3%; in the assay with NCI-H322M lung it was 116%; in the assay with HOP-62 NSCLC, 94.3%; in the assay with NCI-H460 lung, 108%; in the assay with HOP-92 NSCLC, 91.7%. Further, the growth in the assay with NCI-H522 lung was 97.5%; with A549/ATCC NSCLC, 102%; with 786-0 renal, 102%; in the assay with DU-145 prostate it was 111%; in the assay on MDA-MB-231 breast it was 87.4%; in the assay on RXF 393 renal, 99.2%. Further, the growth in the assay on SF-268 CNS is 108%; in the assay on SF-539 CNS, 95.9%; in the assay on UACC-257 melanoma, 88.1%; in the assay with M14 melanoma, 106%.
On to `Cc1ccc(C)c2c1C(=O)OC2=O`, for which the growth was 95.5% in the assay on NCI-H23 lung; 98.4% in the assay on NCI-H226 lung; 89.3% in the assay on NCI-H322M lung; 92.1% with HOP-62 NSCLC; 111% in the assay on NCI-H460 lung; 128% with HOP-92 NSCLC. Besides, the growth was 80.8% in the assay with NCI-H522 lung; 99.4% with A549/ATCC NSCLC; 101% in the assay on 786-0 renal; 78.9% in the assay on K-562 leukemia; 87.8% in the assay on MALME-3M melanoma; 106% with MDA-MB-231 breast. Also, the growth is 127% in the assay on RXF 393 renal; 98.8% in the assay on SF-268 CNS; 96.2% in the assay with SF-295 CNS; 99.7% with SF-539 CNS; 102% with UACC-257 melanoma; 102% in the assay on M14 melanoma.
Consider `CCCCCCNc1cc(C)nc2ccc(OC)cc12`, for which the growth was 52.7% in the assay with NCI-H23 lung; 61.5% in the assay on NCI-H226 lung; 67.2% in the assay on NCI-H322M lung; 73.1% in the assay with HOP-62 NSCLC; 61.6% in the assay on NCI-H460 lung; 39.3% with HOP-92 NSCLC. The growth is 63.9% in the assay with NCI-H522 lung; 64.3% in the assay with A549/ATCC NSCLC; 68.9% with 786-0 renal; 21% in the assay with K-562 leukemia; 52.3% with MALME-3M melanoma; 69.6% in the assay with MDA-MB-231 breast. For the same compound, the growth in the assay on RXF 393 renal is 61.2%; in the assay on SF-268 CNS, 93.2%; in the assay with SF-295 CNS, 44.4%; in the assay with SF-539 CNS, 68.4%; in the assay on UACC-257 melanoma, 69.4%; with M14 melanoma it was 59.1%.
On to `CN(C)c1cnccn1`, for which the growth is 91.9% in the assay with NCI-H23 lung; 85.4% with NCI-H226 lung; 114% in the assay with NCI-H322M lung; 90.3% in the assay with HOP-62 NSCLC; 93.8% in the assay with NCI-H460 lung; 94.4% in the assay on HOP-92 NSCLC. Further, the growth with NCI-H522 lung was 45.9%; with A549/ATCC NSCLC, 91.3%; in the assay on 786-0 renal it was 98.3%; in the assay on MALME-3M melanoma, 127%; in the assay with MDA-MB-231 breast, 72.4%; in the assay with RXF 393 renal it was 94.5%. For the same compound, the growth with SF-268 CNS is 91.6%; with SF-295 CNS, 122%; in the assay on SF-539 CNS, 86.5%; in the assay with UACC-257 melanoma it was 95.3%; in the assay with M14 melanoma, 97.5%.
On to `CC1=NN(c2cccc(Cl)c2)C(=O)/C1=C\c1cn(CC(O)CN2CCCCC2)c2ccccc12` (centres undefined), for which the growth in the assay with NCI-H23 lung was 97.8%; in the assay on NCI-H226 lung, 96.8%; in the assay with NCI-H322M lung, 103%; in the assay on HOP-62 NSCLC, 73.6%; with NCI-H460 lung, 44.8%; with HOP-92 NSCLC it was 56.3%. Moreover, the growth in the assay with NCI-H522 lung is 71.9%; in the assay with A549/ATCC NSCLC it was 95.2%; in the assay on COLO 205 colon, -58% (active); in the assay with DU-145 prostate it was 96.7%; with K-562 leukemia, 28.9%; with MALME-3M melanoma, 32.9%. Besides, the growth is 41.4% with MDA-MB-231 breast; 67.1% with RXF 393 renal; 72.6% in the assay on SF-268 CNS; 62.4% with SF-295 CNS; 96.1% in the assay on SF-539 CNS; -82.1% (active) with UACC-257 melanoma.
Turning to `N#Cc1cnn2c(-c3ccc(Cl)cc3)nc(NC3CC3)nc12`, the growth is 90.9% in the assay with NCI-H23 lung; 97.4% in the assay with NCI-H226 lung; 87.5% in the assay on NCI-H322M lung; 98.3% in the assay with HOP-62 NSCLC; 100% in the assay on NCI-H460 lung; 97.5% in the assay with HOP-92 NSCLC. The growth in the assay on NCI-H522 lung is 90.6%; in the assay with A549/ATCC NSCLC, 84.4%; with 786-0 renal, 89.8%; in the assay with DU-145 prostate, 88.8%; in the assay with MALME-3M melanoma it was 125%; with MDA-MB-231 breast, 101%. Further, the growth in the assay on RXF 393 renal was 93.7%; with SF-268 CNS, 84.4%; in the assay with SF-295 CNS, 89.8%; in the assay on SF-539 CNS, 89.2%; in the assay with UACC-257 melanoma, 111%; in the assay on M14 melanoma, 108%.
On to `Nc1ccc(-c2cc3c(Nc4ccc(OCc5cccc(F)c5)c(Cl)c4)ncnc3s2)cc1`, for which the growth in the assay with NCI-H23 lung was 68.6%; in the assay on NCI-H226 lung, 53.5%; with NCI-H322M lung, 26.6%; with HOP-62 NSCLC, 62.3%; in the assay on NCI-H460 lung it was 36.5%; with HOP-92 NSCLC, 45.8%. Besides, the growth was 13.1% in the assay on NCI-H522 lung; 21.2% with A549/ATCC NSCLC; 37.2% in the assay with 786-0 renal; 36.9% in the assay on DU-145 prostate; 42.1% in the assay with MALME-3M melanoma; 13.4% with MDA-MB-231 breast. The growth in the assay on RXF 393 renal is 52.5%; in the assay with SF-268 CNS it was 52.1%; in the assay on SF-295 CNS, 47.8%; with SF-539 CNS, 57.4%; in the assay with UACC-257 melanoma it was 18.3%; in the assay on M14 melanoma, 51.9%.
